# Measured values taken from PubChem BioAssay AID1259336 (Sattelle Laboratory, UCL Respiratory, Division of Medicine, …, 2017).
# A number with no mark means an inactive call. Calls of active or inactive are those of the source. Rule as the data show it: active = log2 fold change growth below about -1.8; inactive = the rest.
# Assay: anthelmintic activity against nematode growth – whole organism, log2 fold change (AID 1259336);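 also: growth scored by imaging after five days at 20 °C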
# Conditions: C. elegans growth, anthelmintic screen; active compounds read low
row,Compound,log2 fold change growth
1,Cc1cnc(N2CCN[C@@H](Cc3ccccc3)C2)nc1Oc1ccc(-n2ccnc2)cc1,0.245
2,Clc1cccc([C@H](c2ccc(CN3CCNCC3)cc2)n2ccnc2)c1,-0.356
3,CCc1ccccc1-n1c(C)cn2c3c(=O)n([C@H](C(=O)OC)C(C)C)c(=O)n(C)c3nc12,0.456
4,CCCNC(=O)N1CCC2(CC1)CC(=O)c1cc(C)ccc1O2,-0.181
5,N#Cc1nc(-c2ccccc2F)oc1NCCc1ccccc1,-0.468
6,C[C@H]1c2cccc(O)c2C(O)=C2C(=O)[C@]3(O)C(O)=C(C(N)=O)C(=O)[C@@H](N(C)C)[C@@H]3[C@@H](O)[C@@H]21,0.805
7,Clc1ccc(CCNc2cc(-c3ccccc3)nc3ncnn23)cc1,-0.81
8,COc1ccc([C@@H]2CC(c3cccs3)=NN2C(=O)c2ccco2)cc1OC,-0.296
9,O=C(Nc1ccc(N2CCNCC2)nc1)c1oc(-c2ccccc2)nc1C(F)(F)F,-0.164
10,NCCC[C@@](N)(C(=O)O)C(F)F,0.109
11,Cc1cc(NCC(C)C)c2[nH]nc(-c3ccccc3)c2n1,0.0984
12,Cn1ccnc1CNCCS(=O)(=O)c1cccc(Nc2ccc(-c3cccc(F)c3)cn2)c1,0.155
13,Brc1c(-c2ccc3c(c2)OCO3)nc2ncccn12,0.0304
14,Nc1cccnc1Nc1ccc(Cl)cc1,0.497
15,c1ccc2c(c1)CN(CC1CC1)CC1(CCN(Cc3c[nH]c4cnccc34)CC1)O2,0.264
16,Oc1c(I)cc(I)c2cccnc12,0.0616
17,O=C(NCCc1ccccc1)c1cc(-c2cccnc2)cnc1NCC1CC1,-0.19
18,O=C(COc1cccc(F)c1)Nc1nc(-c2ccccn2)cs1,-0.223
19,CCC(=O)Nc1ccccc1C(=O)Nc1ccccn1,0.194
20,Nc1ncc(Br)cc1-c1nc2ncc(Cl)cc2[nH]1,0.329
21,Cc1cc(NC(=O)c2ccc(Oc3ccc(Cl)cc3O)o2)no1,0.201
22,O=C(Nc1c(O)cccc1-c1nc2c(C(=O)O)cccc2o1)c1cc(-c2ccccc2)on1,-0.772
23,C[C@@H](C(=O)N1CCCC1)N1CCN(S(=O)(=O)c2ccc(C(C)(C)C)cc2)CC1,0.667
24,Nc1ncc(-c2ccc(C(F)(F)F)nc2)cc1-c1ccc(C(F)(F)F)nc1,0.0312
25,Cc1[nH]n2c(=O)c3c(nc2c1-c1ccc(Cl)cc1)CCCC3,-0.182
26,O=C1COCc2ccc(Br)cc2N1Cc1ccc(C(F)(F)F)cc1,-0.402

row,Compound,log2 fold change growth
1,CC(=O)Oc1ccccc1C(=O)Nc1ncc([N+](=O)[O-])s1,0.253
2,O=C(NCc1ccco1)N1CCN(Cc2ccc(Cl)s2)CC1,0.334
3,Nc1ncnc2c1ncn2C[C@@H](O)[C@@H](O)C(=O)O,-0.0899
4,COC(=O)c1c(NC(=O)c2c(F)c(F)c(F)c(F)c2F)sc2c1CCCCC2,0.243
5,COc1ccc(-c2cnc3ccc(NCc4ccc(S(N)(=O)=O)cc4)nn23)cn1,0.21
6,O=C(NCCc1ccn(-c2ccccc2)n1)C1CCCCC1,0.0936
7,Cc1nc(-c2ccccn2)nc(N(C)CCc2ccccc2)c1Cl,-0.0752
8,Cc1cccc(Cn2ccc(NC(=O)c3ccc4c(c3)OCO4)n2)c1,-0.327
9,c1cc(C2=NCCN2)cc(-c2cc(-c3ccc(C4=NCCN4)cc3)no2)c1,0.193
10,CN1CCN(c2nccc3[nH]c(-c4cccc(F)c4)cc23)CC1,-0.0356
11,CCCS(=O)(=O)N1CCC(CO)(Cc2ccccc2C(F)(F)F)CC1,0.357
12,CN(C)CCNC(=O)N1CCCN(c2ncnc3cc(-c4ccccc4)sc23)CC1,-0.255
13,Cc1ccc(S(=O)(=O)n2cc(-c3ccnc(N)c3)c3cc(Br)cnc32)cc1,-0.39
14,O=C(NC1CC1)c1ccc(N2CCOc3ccc(Cl)cc32)s1,-0.614
15,CCOc1ccc(-c2nc(NC(=O)CS(=O)(=O)c3ccccc3)sc2C)cc1,-1.31
16,Nc1ccc2ncnc(Nc3ccc(OCc4cccc(F)c4)c(Cl)c3)c2c1,-0.0667
17,CC(C)NCC(=O)Nc1cccc(C(=O)Nc2cccc(C(F)(F)F)c2)c1,0.0022
18,COc1ccc2nccc(NC(=O)C3CCN(CCc4ccc(Cl)cc4)CC3)c2n1,0.423
19,CN1CCN(CCCOc2ncc(Nc3ncc(-c4ccc(C(F)(F)F)c(F)c4)nc3C(N)=O)cn2)CC1,-0.568
20,N[C@@H](CC(=O)c1ccc(Cl)cc1Cl)C(Cl)(Cl)Cl,-0.444
21,Cc1nc2ccccn2c1C(=O)NCc1ccc(Cl)cc1,0.244
22,CNCC[C@H](Oc1ccc(C(F)(F)F)cc1)c1ccccc1,0.102
23,CNC(=O)c1cc(S(=O)(=O)N2CCN(c3ccccn3)CC2)cs1,-0.156
24,N=C(N)c1ccc(-c2cc(-c3ccccc3)on2)cc1,0.247
25,Nc1ncnc2n[nH]c(Cc3cccc4ccccc34)c12,0.242
26,O=C(Nc1cnc2ccccc2c1)c1cccc(-n2cnnn2)c1,0.489

row,Compound,log2 fold change growth
1,COc1cc2ncnc(NC3CCN(Cc4ccccc4)CC3)c2cc1OC,-0.116
2,COc1cc(CN2CCC3(C=Cc4ccccc43)CC2)cc2c1OCO2,-0.677
3,CC(C)[C@H](NC(=O)Cc1cccc2ccccc12)C(=O)Nc1cccc(C#N)c1,0.334
4,Nc1nc2ccc(-c3cncc(Oc4ccc(F)cc4)c3)cc2[nH]1,0.264
5,CCCCOC(=O)Nc1cc2[nH]c(C3CCCCC3)nc2cc1N1CCCC1,-0.373
6,O=C(Nc1ccccc1)c1ccc(-c2cc3ccncc3cc2OC2CCNCC2)s1,-0.0844
7,CCc1ccc([C@@H]2C[C@H](C(F)(F)F)n3ncc(C(=O)NCc4ccc(OC)cc4)c3N2)cc1,-1.82 (active)
8,Cc1cccnc1NC(=O)c1cccc(OCc2c(C)noc2C)c1,0.0511
9,Cn1c(=O)c2c(S(C)(=O)=O)snc2n(C)c1=O,0.155
10,CO[C@@H](C(=O)N1Cc2[nH]nc(NC(=O)c3ccc(N4CCN(C)CC4)cc3)c2C1)c1ccccc1,0.339
11,Clc1ccc(Cl)c(CO[C@H]2CCCC[C@@H]2n2ccnc2)c1,0.0539
12,CC(=O)N1CCN(c2ccc(Oc3ccc(Cl)cc3O)cc2)CC1,0.423
13,Cc1cccc(-c2nc(Nc3ccncn3)c3sccc3n2)n1,0.438
14,FC(F)(F)c1cnc(Sc2nnc(-c3ccncc3)o2)c(Cl)c1,-0.0782
15,O=C(Nc1nc(-c2ccccn2)cs1)c1cncn1-c1ccccc1,-0.307
16,O=C(C1CCN(c2nnc(-n3cccc3)s2)CC1)N1CCC(Cc2ccccc2)CC1,0.102
17,O=C(C1CCN(c2nnnn2-c2ccccc2)CC1)N1CCc2ccccc2C1,-0.288
18,CNc1cc(C)nc([C@@H]2CN(C(=O)c3n[nH]c4ccccc34)CCO2)c1,0.0798
19,CN1CCCN([C@@H](c2ccccc2)c2ccc(Cl)cc2)CC1,0.517
20,CNC(=O)CNc1nc(-c2ccccn2)nc2scc(-c3ccccc3)c12,0.152
21,C[C@H]1COC2(CCN(c3nc(=O)c4cc(C(F)(F)F)cc([N+](=O)[O-])c4s3)CC2)O1,-0.284
22,Cn1ncc2c(N3CCOCC3)nc(NCCc3c[nH]c4ccccc34)nc21,0.0196
23,COc1ccc(-c2cnc3ccc(N4CCCC4)nn23)cc1OC,-0.625
24,Nc1ccc(C(=O)Nc2ccc(-c3nc4ccccc4o3)cc2)cc1,-7.04 (active)
